From ChEMBL document CHEMBL4513216, “Probing the Open Global Health Chemical Diversity Library for Multistage-Active Starting Points for Next-Generation Antimalarials” (ACS Infect Dis, 2020)
About 2,700 (4%) of roughly 68,000 compounds showed an effect of 50% or more. Shown is part of a subset that was picked to be rich in strong results.

Each molecule was assayed on Plasmodium berghei (assay: Screen against P. berghei liver stage (PbLuc), transformed with Luciferase, at 2uM). Details: tested at 2 uM.
Type: functional, HepG2

In order of rising INHIBITION:
1. Cc1n[nH]c(C2CN(Cc3nnc(C4CC4)n3C)CCO2)n1 (configuration not stated)  -82.49%
2. Cc1cnn(CC2CCCN2C(=O)c2ccc3[nH]c(=O)[nH]c3c2)c1 (configuration not stated)  -73.25%
3. CCc1nc(C2CCCN2C(=O)c2c[nH]c(C)n2)no1 (configuration not stated)  -72.93%
4. COc1cccc2c(=O)n(Cc3cccnc3)cnc12  -66.95%
5. Cc1cccc(N2CCC(NC(=O)CCCc3cccs3)CC2)n1  -52.85%
6. CC[C@H]1CN(C(=O)c2cnc(CN3CCCC3)s2)CC[C@@]1(C)O  -47.18%
7. COCCCNC(=O)CN(C)C(=O)c1ccc(-n2cccc2)cc1O  -44.96%
8. COc1ccc(C2(NCc3c(C)nc4c(C)cccn34)CCCC2)cc1  -43.11%
9. O=C(Cc1ccc(F)cc1)NCCNS(=O)(=O)C1CCCC1  -36.61%
10. CCc1cc(NC2CCOCC2)n2nc(C)c(C)c2n1  -35.61%
11. Cc1nnc(CN(C)CCCOc2cccc(Cl)c2)o1  -33.74%
12. COc1ccc2cc(C(=O)N3CCCCC3Cn3cccn3)[nH]c2c1 (configuration not stated)  -28.85%
13. CC(=O)N(Cc1noc(C2CC2)n1)C1CCN(Cc2nccn2C)C1 (configuration not stated)  -27.69%
14. CCc1nc(C2CCCN2C(=O)CCc2nc(C3CC3)no2)no1 (configuration not stated)  -25.46%
15. COc1ncccc1CN1CCC2(CC1)CC(OCC1CC1)CO2 (configuration not stated)  -23.93%
16. CN(C)C(=O)CN1CCC(c2c(C(N)=O)sc3ncccc23)C1 (configuration not stated)  -21.9%
17. CC1CCN(C(=O)[C@H]2C[C@@H]3CCN(CC4CCOCC4)C[C@@H]3O2)CC1  -21.33%
18. CC(=O)N1CCOC2(CCN(C(=O)c3cnoc3C)CC2)C1  -21.09%
19. COCC(=O)NC(C)Cc1cccc(Cl)c1 (configuration not stated)  -20.82%
20. CCc1cccnc1NCc1cnc(N2CCOCC2)nc1  -20.29%
21. Cc1cnn(CC2CCCN2C(=O)c2cc3ccccc3[nH]2)c1 (configuration not stated)  -20.11%
22. CN(CCOc1cccc(Cl)c1)Cc1nnc(C(C)(C)C)o1  -19%
23. O=C(c1cn2ccsc2n1)N1CCN(CC2CC2)[C@@H]2CS(=O)(=O)C[C@@H]21  -18.12%
24. COCCOC1CCN(C(C(=O)O)c2c(Cl)cccc2OC)CC1 (configuration not stated)  -17.86%
25. CC(C)c1nc(C2CCCN2Cc2ccccc2C#N)no1 (configuration not stated)  -17.71%
26. CCC(C)n1cnc(S(=O)(=O)N(C)C)c1 (configuration not stated)  -15.03%
27. CC(C)N1CCN(CCn2cnc3c(F)cccc3c2=O)CC1  -13.34%
28. Cc1cc(=O)[nH]c(=O)n1-c1cccc(Cl)c1Cl  -12.39%
29. CC(C)c1nc(C2CCCN2Cc2ccno2)no1 (configuration not stated)  -9.3%
30. COc1cc(C(=O)N(C)Cc2nccn2CC(F)(F)F)ccc1C  -5.68%
31. O=C(Nc1cccc(CNCc2cccs2)c1)C1CCCC1  -5.15%
32. Cc1ccc(C(=O)N(C)Cc2nccn2CC(F)(F)F)cn1  -4.59%
33. OC1(CN2CCOC(Cn3cccn3)C2)CCCCC1 (configuration not stated)  -1.88%
34. CC(C)c1nc(C2CCCN2c2cnc3ccccc3n2)no1 (configuration not stated)  1.41%
35. Cc1nc(C2CCCN2Cc2ccon2)no1 (configuration not stated)  1.63%
36. Cc1ccc([C@@H]2CN(S(=O)(=O)C(C)C)C[C@H]2N(C)C)cc1  4.47%
37. CCc1nc(C2CCCN2C(=O)c2ccc(N(C)C)nn2)no1 (configuration not stated)  5.91%
38. Cn1cccc1C(=O)N1CCc2c(CNS(C)(=O)=O)cncc2C1  6.66%
39. CC(C)CNC(=O)[C@H]1CCS(=O)(=O)[C@@H]2CN(Cc3ccc(Cl)cc3)C[C@H]12  8.13%
40. Cc1ccc(-c2noc(CN3CCC(N4CCNC4=O)CC3)n2)cc1  9.17%
41. Cc1ocnc1C(=O)N1CCCC1c1ccc(C(=O)N2CCSCC2)s1 (configuration not stated)  9.31%
42. NC(=O)CN1CCCN(C(=O)Cc2ccc(Br)cc2)CC1  11.24%
43. CC(C)c1cccc(-n2cc(O)c(C(N)=O)n2)c1  11.9%
44. CCC(C)n1cnc(S(=O)(=O)N(C)c2cccnc2N(C)C)c1 (configuration not stated)  11.9%
45. CNc1ncc(-c2csc(NC(=O)C[C@H]3COCCN3)n2)cn1  12.21%
46. CC(C)(C)NC(=O)c1cccc(CN2CCS(=O)(=O)CC2)c1  12.32%
47. Cc1cnc(CN2CCCC2c2noc(C(C)C)n2)cn1 (configuration not stated)  13.86%
48. Cn1ccc(CN2CCC(CC(=O)N3CCCC3)CC2)cc1=O  14.5%
49. CC(C)c1nc(C2CCCN2c2ccnc(C3CCCC3)n2)no1 (configuration not stated)  14.92%
50. CCc1nc(C2CCCN2C(=O)c2ccc3c(c2)COC3)no1 (configuration not stated)  16.18%
51. CCc1nc(C2CCCN2Cc2nnc(C3CCC3)o2)no1 (configuration not stated)  16.26%
52. O=C(Cc1ccccn1)N1CCN(CC2CC2)c2ncccc2C1  16.87%
53. CCn1cc(-c2cc(-c3ccn(C)c3)nc(N)c2C#N)cc1C#N  17.19%
54. COCc1nc(C(=O)NS(=O)(=O)c2c(C)c(C)cc(C)c2C)cs1  18.85%
55. Cc1cc(NC(=O)CN2CCCC2c2noc(C(C)C)n2)no1 (configuration not stated)  21.12%
56. O=C1CC(NS(=O)(=O)N2CCOCC2)CN1Cc1ccccc1 (configuration not stated)  21.22%
57. O=C1NCCN1C1CCN(Cc2nc(-c3ccc(F)cc3)no2)CC1  21.39%
58. C1CC(c2nnc(CN3CCCC3c3noc(C4CC4)n3)o2)C1 (configuration not stated)  21.43%
59. CC(C)Nc1ncc(-c2csc(NC(=O)C[C@H]3COCCN3)n2)cn1  22.1%
60. CCc1cccc(N2CCC(NC(=O)C3CCCO3)CC2)c1 (configuration not stated)  22.53%
61. CC(C)c1ccc(-n2cc(O)c(C(=O)O)n2)cc1  23.16%
62. Cc1csc2c(=O)n(CCN3CCNCC3)cnc12  23.68%
63. COc1cccc2c(=O)n(C3CCNCC3)cnc12  24.6%
64. O=c1c2cccc(F)c2ncn1CCN1CCOCC1  25.37%
65. CN(C)CC(=O)N1CCC2(CC1)CN(c1ncccn1)CCO2  25.4%
66. CN(Cc1nccn1CC(F)(F)F)C(=O)c1cccc(N(C)C)c1  27.53%
67. Cn1nccc1CCNC(=O)[C@H]1CNC[C@H](C(=O)N2CCCC2)C1  27.73%
68. Cc1ccc([C@@H]2CN(S(=O)(=O)N(C)C)C[C@H]2N(C)C)cc1  28.49%
69. Cc1nc(N)sc1C(=O)N1CCCC(c2nccn2CCCN(C)C)C1 (configuration not stated)  29.02%
70. CNc1cncc(C2CCCN2S(=O)(=O)c2ccccc2F)n1 (configuration not stated)  29.89%
71. CCCc1n[nH]c(C2CN(Cc3nnc(C4CC4)n3C)CCO2)n1 (configuration not stated)  30.05%
72. CN1CCN(CCn2cnc3c(F)cccc3c2=O)CC1  30.42%
73. CC(C)c1nc(C2CCCN2CC(=O)N2CCc3ccccc32)no1 (configuration not stated)  30.91%
74. O=C(Nc1cccc(CNCc2ccsc2)c1)C1CC1  30.92%
75. CC(C)C(=O)N1CCN(Cc2ccccn2)CC2(CC(=O)N(C)C2)C1 (configuration not stated)  31.5%
76. CN(Cc1nccn1CC(F)(F)F)C(=O)c1ccc(F)c(F)c1  32.57%
77. Cc1nn(Cc2ccc(C(=O)NCCCN3CCOCC3)o2)c(C)c1Cl  32.66%
78. CS(=O)(=O)N(Cc1ccon1)c1ccc2c(c1)OCO2  37.25%
79. Cc1nc(C)c(C(=O)N2CCCC(c3cnccn3)C2)s1 (configuration not stated)  38.65%
80. Cc1cnn(CC2CCCCN2C(=O)c2ccc3[nH]nnc3c2)c1 (configuration not stated)  39.32%
81. Cn1ncc(N2CCOC(CCNC(=O)NC(C)(C)C)C2)cc1=O (configuration not stated)  39.32%
82. O=C1CC(NS(=O)(=O)N2CCOCC2)CN1CCc1ccccc1 (configuration not stated)  43.44%
83. CCc1nc(C2CCCN2C(=O)CCc2nc(C(C)(C)C)no2)no1 (configuration not stated)  44.43%
84. O=c1c2cccc(C(F)(F)F)c2ncn1CCN1CCNCC1  50.61%
85. COc1cccc2c(=O)n(CCN3CCNCC3)cnc12  50.61%
86. CC(C)c1cccc(-n2cc(O)c(C(=O)O)n2)c1  50.61%
87. CCc1n[nH]c(C2CN(Cc3nnc(C4CC4)n3C)CCO2)n1 (configuration not stated)  51.32%
88. CCc1nc(C2CCCN2C(=O)CCc2c(C)noc2Cl)no1 (configuration not stated)  51.94%
89. CCOc1ccc(C(=O)N(C)Cc2nccn2CC(F)(F)F)cc1  52.57%
90. CC(C)c1nc(C2CCCN2Cc2nnc(C3CCC3)o2)no1 (configuration not stated)  53.33%
91. Cc1cnn(CC2CCCN2C(=O)c2ccc3[nH]nnc3c2)c1 (configuration not stated)  53.72%
92. COc1ccc2cc(C(=O)N3CCCC3Cn3cc(C)cn3)[nH]c2c1 (configuration not stated)  53.98%
93. CC(C)c1nc(C2CCCN2c2cnc3cc(F)c(F)cc3n2)no1 (configuration not stated)  55.43%
94. CC(C)c1nc(C2CCCN2Cc2ccon2)no1 (configuration not stated)  56.02%
95. CC(C)c1nc(C2CCCN2CC(=O)N2CCNC2=O)no1 (configuration not stated)  57.33%
96. O=C1CC(NS(=O)(=O)N2CCOCC2)CN1Cc1ccc(F)cc1 (configuration not stated)  57.75%
97. CCn1ccnc1C1CCCN(C(=O)c2sc(C)nc2C)C1 (configuration not stated)  58.56%
98. CCC(C)n1cnc(S(=O)(=O)N(Cc2cccnc2)C(C)C)c1 (configuration not stated)  59.03%
99. CC(C)c1nc(C2CCCN2Cc2ccncc2Cl)no1 (configuration not stated)  60.09%
100. O=C(Nc1cccc(CNCc2cccs2)c1)C1CC1  62.82%
101. Nc1ncc(-c2csc(NC(=O)C[C@H]3COCCN3)n2)cn1  62.99%
102. CCc1nc(C2CCCN2C(=O)c2ccc(N3CCCC3)nn2)no1 (configuration not stated)  63.46%
103. O=C1NCCN1C1CCN(Cc2nc(-c3ccccc3)no2)CC1  64.16%
104. Cc1ccc([C@@H]2CN(S(=O)(=O)N3CCC(C)CC3)C[C@H]2N(C)C)cc1  65.1%
105. O=c1c2cccc(F)c2ncn1CCN1CCNCC1  65.76%
106. Cc1nnc(CN(C)CCOc2cccc(Cl)c2)o1  70.83%
107. CN(Cc1nccn1CC(F)(F)F)C(=O)c1ccc(F)cc1F  73.96%
